Laboratory results published in PubChem BioAssay AID1159524 (National Center for Advancing Translational Sciences (NCATS), 2015).
Out of some 410,000 compounds screened, about 5,100 (1.2%) were called active. A call without a number means that no potency is given here. Not shown: some 8% with an inconclusive outcome. Calls come from the whole dose curve; tested in HEK293T cells. Only a selection was taken, and actives are over-represented in it overall.
Potency is the fitted concentration of half-maximal effect.

Assay: High Throughput Screening for Foot and Mouth Disease Virus Antivirals; note: read-out not given here; nearly all actives have a fitted effect of over 45% in size
Settings: FMDV antiviral cell-based qHTS; series mostly up to 57.9 µM
With `CCc1c2c(nc3ccc(O)cc13)-c1cc3c(c(=O)n1C2)COC(=O)[C@]3(O)CC` the Potency was “inactive”.
With `O=C(Nc1ccc(S(=O)(=O)N2CCOCC2)cc1)c1ccc2ncsc2c1` the Potency was “inactive”.
In the case of `CCC1(C2CCN(Cc3cccnc3)CC2)NC(=O)N(CC2COc3ccccc3O2)C1=O` (stereo not drawn), the Potency is reported as “inactive”.
In the case of `Cc1ccc(COC(=O)CN2C(=O)NC3(CCCC3)C2=O)cc1`, the Potency is reported as “inactive”.
For `COc1cccc(NC(=O)N2CCN(C(=O)c3nsc4ccccc34)CC2)c1`, the Potency was “inactive”.
With `Cc1cccc(CNC(=O)c2cnn(-c3nccc(-c4ccccc4F)n3)c2C2CC2)n1` the Potency was “inactive”.
In the case of `CC1OC(OCC2OC(Oc3c(-c4ccc(O)c(O)c4)oc4cc(O)cc(O)c4c3=O)C(O)C(O)C2O)[C@@H](O)C(O)C1O` (stereo partly drawn), the Potency is reported as “inactive”.
In the case of `O=C(C(=O)N1CCOc2ccc(CN3CCN(Cc4ccccn4)CC3)cc2C1)c1ccccc1`, the Potency is reported as “inactive”.
With `CCC(C)(C)N=C(NC#N)Nc1cccnc1` the Potency was “inactive”.
With `COC1=C[C@]23CCCN2CCc2cc4c(cc2[C@@H]3[C@@H]1O)OCO4` the Potency was “inactive”.
For `c1ccc2c(Nc3ccncc3)nc(-c3ccoc3)nc2c1`, the Potency was “inactive”.
In the case of `COc1ccccc1N1CCN(CCCNC(=O)c2cnn(-c3ccccc3Cl)c2C2CCN(C(=O)OC(C)(C)C)CC2)CC1`, the Potency is reported as “inactive”.
For `O=c1cnc2cnc(Nc3ccccc3)nc2n1Cc1ccc(F)cc1`, the Potency was “inactive”.
In the case of `COc1ccccc1CNc1ncnc2ccc(-c3c(C)noc3C)cc12`, the Potency is reported as “inactive”.
For `Cc1ccccc1C(CC(=O)c1cccs1)C(C#N)C#N` (stereo not drawn), the Potency was 11.2 µM (active).
In the case of `Cc1cc(C=O)c(C)n1-c1ccc(NC2CCCCC2)c([N+](=O)[O-])c1`, the Potency is reported as 31.6 µM (active).
With `OC[C@@H]1CN(Cc2ccncc2)C[C@H](n2cnc3c(N4CCN(c5ccccc5)CC4)ncnc32)O1` the Potency was 12.6 µM (active).
With `Cc1ccc(NC(=O)c2ccc(CN3CC(=O)N4CCCCC4C3=O)cc2)c(Cl)c1` (stereo not drawn) the Potency was “inactive”.
With `COc1ccc(C2=NS(=O)(=O)N(C)C(C(=O)NC(C)c3ccccc3)=C2)cc1` (stereo not drawn) the Potency was “inactive”.
In the case of `OC(COc1ccc(CN2CCSCC2)cc1)CN1CCCCC1` (stereo not drawn), the Potency is reported as “inactive”.
With `CC1(C)CCSC(/C=C/c2ccccc2)=N1` the Potency was 14.1 µM (active).
For `COc1cccc(CC(=O)Nc2nc(-c3ccc(OC)c(OC)c3)cs2)c1`, the Potency was 35.5 µM (active).
With `CCOC(=O)C(=Cc1ccccc1OC)C(=O)OCC` the Potency was 28.2 µM (active).
For `Cc1ccc(OC(=O)c2c(C)nn(-c3ccccc3)c2C)cc1`, the Potency was “inactive”.
With `Cc1ccc(C)c(N2CCN(C(=O)Cn3nc(C)c4sc5ccccc5c4c3=O)CC2)c1` the Potency was “inactive”.
With `FC(F)(F)c1cccc(-c2cn[nH]c2C2CCCN(Cc3cccn3-c3ccccn3)C2)c1` (stereo not drawn) the Potency was “inactive”.
In the case of `CCCNC(=O)c1ccc(Cn2c(SCC(N)=O)nc3ccccc3c2=O)cc1`, the Potency is reported as “inactive”.
With `COc1ccc(N2CCN(C3=NS(=O)(=O)C(c4cccc(Br)c4)=C3C)CC2)cc1` the Potency was “inactive”.
With `CCc1nc2cc(C(=O)NCC3CCS(=O)(=O)C3)cc(NC(=O)c3ccccc3OC)c2n1C` (stereo not drawn) the Potency was “inactive”.
In the case of `Cc1ccccc1NC(=O)Cn1c(=O)n(CCCCC(=O)NCc2ccccc2Cl)c(=O)c2ccccc21`, the Potency is reported as “inactive”.
With `O=C1c2ccccc2C(=O)N1CCC#Cc1ccc2cc(C3(O)CCCCC3)oc(=O)c2c1` the Potency was 39.8 µM (active).
For `CC1C(O)CC2C(C(=O)O)=CO[C@@H](O[C@H]3OC(CO)C(O)C(O)C3O)C21` (stereo partly drawn), the Potency was “inactive”.
For `CN1CCN(c2ncc3nc(-c4ccc(Cl)cc4)c(=O)n(-c4ccccc4)c3n2)CC1`, the Potency was “inactive”.
With `Cc1ccc(/C(=C/CN2CCCC2)c2ccccn2)cc1` the Potency was “inactive”.
For `c1ccc(CCCCN2CCC(c3ccccc3)CC2)cc1`, the Potency was “inactive”.
In the case of `CCc1ccc(CNC(=O)C2CCN(c3nnc(C)c4c(C)n(-c5ccc(C)cc5)nc34)CC2)cc1`, the Potency is reported as “inactive”.
With `Cn1c(=O)[nH]c(=O)c2c1nc(Br)n2CCCCSc1nc2ccccc2o1` the Potency was 35.5 µM (active).
With `Clc1cc(NC2CCCCC2)ncn1` the Potency was “inactive”.
In the case of `O=C(Nc1nc2ccc(F)cc2s1)c1nc(SCc2ccccc2F)ncc1Cl`, the Potency is reported as “inactive”.
For `O=C(c1cccc(Cn2cccn2)c1)N1CCOc2c(cc(-c3csc4ccccc34)cc2OC2CCOC2)C1` (stereo not drawn), the Potency was “inactive”.
In the case of `O=C1Oc2ccccc2C(=O)/C1=C/c1ccccc1O`, the Potency is reported as 28.2 µM (active).
For `Cc1nnc(NC(=O)CSc2nc3c([nH]c4ccccc43)c(=O)n2-c2cccc(Cl)c2)s1`, the Potency was “inactive”.
For `Cc1nnc(SCCCCSc2nnc(C)c(=O)[nH]2)[nH]c1=O`, the Potency was “inactive”.
In the case of `N#CCCn1cnc2ccccc21`, the Potency is reported as “inactive”.
With `COCCNC(=S)N/N=C/c1c(C)[nH]c2ccccc12` the Potency was 20 µM (active).
In the case of `CCCCN(CC)CCCNC(=O)CS(=O)(=O)Cc1nc(-c2cccc(OC)c2)oc1C`, the Potency is reported as “inactive”.
For `O=C(O)c1c(CNCc2cccc(F)c2)c2ccccc2n1Cc1ccccc1`, the Potency was “inactive”.
With `O=C(Cc1ccc(Cl)cc1)NCC(c1cccs1)S(=O)(=O)c1ccc(Cl)cc1` (stereo not drawn) the Potency was “inactive”.
With `O=c1c(CCc2ccccc2)nc2cnc(N3CCNCC3)nc2n1Cc1cccs1` the Potency was “inactive”.
In the case of `Cc1ccc2nc(-c3ccc(C)c(NC(=O)Cc4ccccc4)c3)oc2c1`, the Potency is reported as “inactive”.
For `C=C1O[C@@](CO)(n2cnc3c(N)ncnc32)[C@H](O)[C@@H]1O`, the Potency was “inactive”.
With `COc1ccccc1CNc1ccnc(-c2c(C)noc2C)n1` the Potency was “inactive”.
With `COc1ccc(CCNC(=O)COC(=O)C2CCCCC2)cc1` the Potency was “inactive”.
In the case of `CCCCCCCCCCCCCCCC(=O)OC/C=C(C)/C=C/C=C(C)/C=C/C1=C(C)CCCC1(C)C`, the Potency is reported as “inactive”.
With `CNc1nc(-c2ccccc2OC)nc2ccccc12` the Potency was “inactive”.
With `COCCNc1ncnc2ccc(-c3cccnc3)cc12` the Potency was “inactive”.
For `OC[C@@H]1CN(Cc2ccc(-c3ccccc3)cc2)C[C@H](n2cnc3c(NC4CCCC4)ncnc32)O1`, the Potency was 15.8 µM (active).
For `CCn1cc(C(=O)N2CCN(c3cc(C)ccc3C)CC2)c(=O)c2cc(S(=O)(=O)N(C)C3CCCCC3)ccc21`, the Potency was “inactive”.
In the case of `COc1ccccc1/C=C/C(=O)OCC(=O)NC1CCCCCC1`, the Potency is reported as “inactive”.
In the case of `CCS(=O)(=O)N1CCN(C(=O)c2cccs2)CC1`, the Potency is reported as “inactive”.
For `COC(C)C(C(=O)OCC1=CCN2CC[C@H](O)[C@@H]12)C(C)C` (stereo partly drawn), the Potency was “inactive”.
In the case of `COc1ccc(CCNC(=O)CCn2c(=O)c3ccccc3n(CC(=O)NCC3CCCO3)c2=O)cc1OC` (stereo not drawn), the Potency is reported as “inactive”.
With `COc1ccccc1CNc1cc(-c2ccccc2CN(C)C)ncn1` the Potency was “inactive”.
